From ChEMBL document CHEMBL3988442, “University of Dundee, Small-Polar-MMV Screening Library” (2021)
Among all 69,000 compounds or so, about 950 (1.4%) showed an effect of 50% or more. The list comes from a sample in which strong results are over-represented; it also holds similar structures and randomly drawn compounds.

Test system: Mycobacterium tuberculosis
Assay: Cornell M. t heat shock assay; also: in the data most compounds retested in dose-response had high values
Format: functional, organism-based
Design: dose or concentration left out as unconfirmed

Structure (SMILES) | Percent Effect
Cn1cc(C2CC(=O)NC23CCN(Cc2cccc(F)c2)CC3)cn1.O=C(O)C(F)(F)F (centres undefined) | -23.11%
c1sc(C2CCCCC2)nc1CN1CCn2c(nnc2C2CC2)C1 | 7.076%
COc1cc(N2CC[C@H]3O[C@@H](C(=O)NC4CCCC4)CC[C@H]32)ncn1.O=C(O)C(F)(F)F | -0.9791%
O=C(NC[C@]12COC[C@H]1CN(Cc1ccncc1)C2)c1ccco1.O=C(O)C(F)(F)F.O=C(O)C(F)(F)F | -3.617%
O=C(Nc1cccc(F)c1)C1CCCN1c1nccs1 (centres undefined) | 8.306%
Cc1nc(C(=O)N[C@H]2COC[C@@H]2N2CCCCC2)cs1 | -0.7621%
Cc1ccc(C(N)c2cccc(S(C)(=O)=O)c2)c(C)c1.Cl (centres undefined) | 1.87%
CNC(C(=O)OC)c1cc(F)ccc1F.Cl (centres undefined) | 1.092%
CC(C)Oc1ncnc2c1CCN(Cc1cccs1)CC2 | 17.98%
C1CN(CC2CC2)C(COCC2CC2)c2nnn(CC3CC3)c21.O=C(O)C(F)(F)F (centres undefined) | -14.94%
Cc1nnc(N2CCCC3(CN(Cc4nccs4)CCO3)C2)o1.O=C(O)C(F)(F)F.O=C(O)C(F)(F)F (centres undefined) | -34.51%
CC(C)N1CCO[C@H]2CN(C(=O)c3ccsc3)C[C@H]21.O=C(O)C(F)(F)F | -22.87%
CN(C)[C@@H]1CCN(C(=O)Cc2ccc(F)cc2)[C@H]1Cc1cnn(C)c1.O=C(O)C(F)(F)F | 10.95%
O=C(O)CCC(=O)Nc1nn(Cc2ccccc2Cl)cc1Cl | 2.15%
CCCc1cc(=O)n(CC(=O)NCCOC)c(-n2nc(C)cc2C)n1 | 103.9%
Cc1sc2nc(CCN)nc(N3CCN(S(C)(=O)=O)CC3)c2c1C | 12.46%
Cc1cc(C)n(CC2CCCCN2CC(=O)Nc2nncs2)n1 (centres undefined) | 69.77%
CCS(=O)(=O)N1CC(=O)N(CCOc2ccccc2)CC(O)C1 (centres undefined) | -13.04%
COc1ncc(-c2cc(-c3ccn(C)c3)nc(N)c2C#N)cn1 | -43.44%
CCCS(=O)(=O)NCc1ncc(C)c(OC)c1C | 51.82%

Structure (SMILES) | Percent Effect
CC(C)n1cc(C(=O)NC2CCS(=O)(=O)C2)c2ccccc2c1=O (centres undefined) | -0.4948%
O=C1N(Cc2ccc(F)c(F)c2)CCCC12CCN(C1CCCCC1)C2 (centres undefined) | 88.26%
COCCN(C)C1COC2(CCN(Cc3ccccn3)CC2)C1.O=C(O)C(F)(F)F.O=C(O)C(F)(F)F (centres undefined) | -27.77%
Cc1nc(CN2CCCN(C(=O)COCC3CC3)CC2)cs1 | 36.12%
CCOCC(=O)Nc1nccn1Cc1ccccc1Cl | 94.36%
CCOCc1cccc(S(=O)(=O)Nc2ncc(C)s2)c1 | 52.82%
CCn1cc(S(=O)(=O)N(C)Cc2c(Br)cnn2CC)c(C)n1 | -19.54%
Cc1ccc(-c2cc(C(=O)NCCC3=CCCCC3)[nH]n2)o1 | 46.03%
Cc1cc(N2CCOCC2)ccc1NC(C)c1nc(C(C)(C)C)no1 (centres undefined) | 72.1%
Cc1cc(N[C@@H](CO)c2ccccc2)n2nc(C)c(C)c2n1 | 11.1%
O=C(c1ccco1)N1CCC(n2nc(-c3ccco3)ccc2=O)CC1 | 18.57%
NC(=O)N1CCC2(CCN(C(=O)c3cccnc3)CC2)C1.O=C(O)C(F)(F)F | -5.676%
Cc1cncc(C(=O)N2C[C@H]3CCC[C@@]3(COc3ccccn3)C2)c1.O=C(O)C(F)(F)F.O=C(O)C(F)(F)F | -23.58%
CC(C)N1CCC2(CCCNC2)C1=O.Cl (centres undefined) | -7.448%
CCc1cnc(N2CCC3(CC(=O)N(Cc4csc(C)n4)C3)C2)nc1.O=C(O)C(F)(F)F (centres undefined) | 1.546%
COCCNC(=O)C[C@@H]1COC[C@H]2CN(CC3CCOCC3)C[C@@H]12.O=C(O)C(F)(F)F | -14.59%
CCOc1ccccc1-c1cc(N)[nH]n1.Cl | -11.82%
CC(C)NC(=O)c1nc2c(s1)CCCN2Cc1ccccc1 | 16.22%
COCCn1ccnc1CN(Cc1ccccn1)Cc1sccc1C | 88.17%
CS(=O)(=O)N[C@@H]1CCO[C@]2(CCN(C(=O)c3cnccn3)C2)C1 | 9.518%

Structure (SMILES) | Percent Effect
Fc1ccc(CN2CCCC3(CCN(Cc4ncc[nH]4)C3)C2)cc1F (centres undefined) | 0.7553%
CS(=O)(=O)N1C[C@H]2C[C@H](C(=O)N3CCOCC3)[C@@H](C1)O2 | 9.276%
Cc1nc(C2CCCN2Cc2cc(Cl)c3c(c2)OCCCO3)no1 (centres undefined) | 45.55%
COc1cccc(-c2cc(NCc3nccn3C)n(C)n2)c1 | 1.129%
COCCN1CCOCC2(CCCN(Cc3cccc(F)c3)C2)C1.O=C(O)C(F)(F)F.O=C(O)C(F)(F)F (centres undefined) | -14.36%
CCN1CCc2cc(-c3cncn3CC(=O)NC(C)(C)C)ccc21.Cl | 19.95%
Cc1nc(COC[C@H]2CCC[C@@]23CN(C(C)C)CCO3)cs1.O=C(O)C(F)(F)F | -25.66%
Cc1csc(C2(NCc3csc(C4CC4)n3)CCCC2)n1 | 41.22%
Cc1cccnc1NCCNc1cc(C(C)C)nc2ccnn12 | 97.5%
CC(C)NC(=O)[C@H]1C[C@@H]2CN(C(=O)NCCc3ccccc3)C[C@H]1O2 | -3.811%
CCc1nc(CN2CCCN(C(=O)c3cn[nH]c3C)CC2)cs1 | 14.33%
CCN(CC)C(=O)CCCNC(=O)c1csc(NC2CC2)n1 | -1.337%
Oc1nc(N2CCCC2)nc2c1CCN(Cc1ccsc1)CC2 | -11.88%
O=C(CN1CCCC(c2ccn[nH]2)C1)Nc1nc2c(s1)CCCC2 (centres undefined) | 102.5%
Cc1cc(C)n(CC2CCCN2C(=O)c2nccc3ccccc23)n1 (centres undefined) | 3.715%
CN(CCOc1cccc(F)c1)CC(=O)Nc1ccncc1 | -17.11%
CCC1=N[C@@]2(CC[C@@H]3CN(Cc4ccc(F)cc4)C[C@@H]32)C(=O)N1C.O=C(O)C(F)(F)F | 6.299%
CC(c1cccc(-c2ncc(C#N)c(N)n2)c1)N(C)C (centres undefined) | -10.92%
Cc1ccc(C2CCCN2S(=O)(=O)N(C)CCc2ccccn2)o1 (centres undefined) | 69.2%
